POLK inh – qHTS for Inhibitors of Polymerase Kappa; purified Pol kappa, fluorescent DNA synthesis assay, 10 min; hit rate 0.53% among 400,000; Potency, µM (top dose mostly 107 µM), inactives show top-dose activity, negative = inhibition, hits mostly inhibitors; DNA polymerase kappa (Homo sapiens), Q9UBT6; further: on the % scale 0 is the no-effect control and ±100 the full control effect
Target sequence (Q9UBT6 whole entry, looked up): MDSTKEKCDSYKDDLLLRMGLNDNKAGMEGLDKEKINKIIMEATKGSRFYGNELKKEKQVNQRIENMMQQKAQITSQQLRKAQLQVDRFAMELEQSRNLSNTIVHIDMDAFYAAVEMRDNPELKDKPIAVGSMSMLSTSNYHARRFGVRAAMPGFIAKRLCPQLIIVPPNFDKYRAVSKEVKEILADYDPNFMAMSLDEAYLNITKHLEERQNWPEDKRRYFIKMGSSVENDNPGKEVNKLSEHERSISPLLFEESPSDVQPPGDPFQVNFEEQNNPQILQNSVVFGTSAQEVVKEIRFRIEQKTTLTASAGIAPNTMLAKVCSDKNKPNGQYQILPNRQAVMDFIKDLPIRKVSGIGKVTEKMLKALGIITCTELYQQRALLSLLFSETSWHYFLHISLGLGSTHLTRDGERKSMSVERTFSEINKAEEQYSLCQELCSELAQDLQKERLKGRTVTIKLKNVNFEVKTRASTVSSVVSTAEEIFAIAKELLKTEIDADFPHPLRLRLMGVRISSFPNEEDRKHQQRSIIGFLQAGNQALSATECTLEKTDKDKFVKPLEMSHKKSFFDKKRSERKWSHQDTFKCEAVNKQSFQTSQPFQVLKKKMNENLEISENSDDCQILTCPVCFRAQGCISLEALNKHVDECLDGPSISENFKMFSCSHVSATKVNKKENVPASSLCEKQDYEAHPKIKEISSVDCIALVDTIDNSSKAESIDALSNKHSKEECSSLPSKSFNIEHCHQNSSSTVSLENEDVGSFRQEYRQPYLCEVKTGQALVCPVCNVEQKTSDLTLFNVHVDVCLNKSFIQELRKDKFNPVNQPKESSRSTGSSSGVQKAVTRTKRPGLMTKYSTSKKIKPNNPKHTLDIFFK
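Activity was followed as the change in fluorescence between reads at 0 and 10 min after starting the reaction with 50 nM substrate. Beforehand, 10 nM polymerase had been preincubated with compound for 15 min at room temperature.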
L3MBTL1 block – qHTS Assay for the Inhibitors of L3MBTL1 | Lethal(3)malignant brain tumor-like protein 1 (Homo sapiens), Q9Y468 | AlphaScreen L3MBTL1–H3K9me1 peptide binding | Potency, µM (top dose mostly 57.1 µM), for the others: top-dose activity, negative = inhibition, usual class: inhibitors | hit rate 0.66% among 230,000 | AID 485360, 2010; further: on the % scale 0 is the no-effect control and ±100 the full control effect; nearly all actives have a fitted effect of over 60% in size
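L3MBTL1 50 nM + b-AHA-H3(1-15)K9me1 75 nM, 30 min RT; compound added, 30 min RT; streptavidin donor/Ni-chelate acceptor beads 10 ug/mL each final, 30 min RT dark; AlphaScreen read.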
Pol eta inh – qHTS for Inhibitors of Polymerase Eta | hit rate 1.2% among 390,000 | DNA polymerase eta (Homo sapiens), Q9Y253 | AID 588591, 2011 | Potency, µM (titrated, usually from 114 µM), without a hit: at the highest dose activity change, negative = inhibition, most hits filed as inhibitors | recombinant Pol eta, fluorescent DNA replication assay; further: on the % scale 0 is the no-effect control and ±100 the full control effect
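Fluorescent replication assay: 50 nM final substrate added after a 15 min room-temperature compound preincubation with 10 nM enzyme. Signal taken at 0 min and again at 10 min.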
Pol beta inh – qHTS Assay for Inhibitors of DNA Polymerase Beta. P06746. Pol beta primer extension/strand displacement, fluorescence kinetic. Potency, µM (series often up to 114 µM), without a hit: at the highest dose activity change, negative = inhibition, hits mostly inhibitors. hit rate 1.3% among 340,000. AID 485314, 2010; further: on the % scale 0 is the no-effect control and ±100 the full control effect
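Pol beta (10 nM) and compounds were preincubated 15 min at room temperature, then 50 nM substrate (final) started primer extension/strand displacement. Reads were taken at 0 and 10 min; concentration-response data were fitted to a four-parameter Hill equation.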
POLI inh – qHTS for Inhibitors of Polymerase Iota | DNA polymerase iota (Homo sapiens), Q9UNA4 | Pol iota fluorescent replication assay, 10 min | Potency, µM (doses to about 115 µM), without a hit: at the highest dose activity, negative = inhibition, hits mostly inhibitors | hit rate 1% among 390,000 | AID 588590, 2011
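Pol iota at 10 nM preincubated 15 min with compounds at room temperature; reaction started with fluorescent substrate, 50 nM final. Fluorescence read kinetically at 0 and 10 min; buffer-only wells as negative control.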
TbPGK inh – qHTS for inhibitors of Phosphogylcerate Kinase: Hit Validation Screen | shares compounds with POLK inh | TbPGK coupled GAPDH assay, Kinase-Glo luminescence | Potency, µM (highest dose often 57.5 µM), for the others: top-dose activity change, negative = inhibition, actives largely listed as inhibitors | hit rate 79% among 500; further: on the % scale 0 is the no-effect control and ±100 the full control effect; nearly all actives have a fitted effect of over 65% in size
POLI cherry-pick – qHTS for Inhibitors of Polymerase Iota: Confirmatory Assay for Cherry-picked Compounds. shares compounds with POLK inh. Pol iota primer extension, TAMRA/BHQ fluorescence. Potency, µM, actives largely listed as inhibitors. hit rate 77% among 1,500. AID 720496, 2013
* = called active by the depositor; ? = inconclusive; . = not tested or not shown; [ ] = remark or other dose. The list is not random: actives were taken first. Their share in the collection is about 2.4%. The call rests on the fitted dose curve; in most records, active means well fitted curve in the direction sought with a large enough effect; inconclusive means small, poorly fitted or top-dose-only effect, or another doubt; inactive means no such curve, though single readings can be large; an effect the other way counts as inactive or inconclusive. Potency means the concentration at half of the fitted maximal effect.

SMILES | POLK inh | L3MBTL1 block | Pol eta inh | Pol beta inh | POLI inh | TbPGK inh | POLI cherry-pick
O=C(CCCCCn1c(=S)[nH]c2cc3c(cc2c1=O)OCO3)N1CCN(Cc2ccccc2)CC1 | -10% | -10% | -6% | 16% | 6% | . | .
c1ccc(C2=NNC(=NC3CC3)SC2)cc1 | -9%[60.1 µM] | 8% | -1% | 11% | ? | 16µM* | .
C[C@H]1[C@@H](OC(=O)CCC(=O)O)OC2OC3(C)CC[C@H]4[C@H](C)CC[C@@H]1[C@@]24OO3 (some centres not stated) | 5%[19.4 µM] | . | . | . | . | . | .
O=C1/C(=C/c2ccc(O)c([N+](=O)[O-])c2)SC(=S)N1Cc1ccccc1 | -5% | -19% | ? | -3% | 32% | . | .
COc1ccc(-n2c(C)cc(/C=C3\SC(=S)NC3=O)c2C)cc1 | -17% | -7% | ? | -3% | -28% | . | .
Cc1cc(NC(=O)c2cncc(Br)c2)ccc1NC(=O)c1cc2ccccc2o1 | -12% | . | 50µM* | ? | ? | . | ?
CCN(CC)c1ccc(/C=C/c2ccccn2)cc1 | -22% | . | . | . | ? | . | .
CCOc1cc(/C=N/NC(=O)c2nnn(-c3nonc3N)c2C)ccc1OCc1ccc(C)cc1 | . | . | 10µM* | . | . | . | 24*
COCCn1c(C)cc(C(=O)COC(=O)c2cccc(O)c2)c1C | 0% | . | 2% | 8% | -2% | . | .
Cc1[nH][nH]c(=O)c1C(c1ccc(Br)cc1)c1c(C)[nH][nH]c1=O | -4% | -2% | -5% | -24% | ? | . | .
CS(=O)(=O)NCCSCc1ccco1 | ? | -26% | 71µM* | 40µM* | ? | 21µM* | .
CCn1c(=O)c(-c2cc(=O)[nH][nH]2)c(O)c2ccccc21 | -17% | -30% | -8% | -11% | 2% | . | .
Fc1cccc(/C=N/Nc2nccnc2Cl)c1 | -3% | 2% | -8% | 7% | 7% | 16µM* | .
O=C(Nc1ccccn1)c1cc2ccccc2o1 | -3% | 5% | -6% | 1% | 24% | 16µM* | .
COc1ccc(CCc2c[nH]c(=O)c3cncnc23)cc1OC | -9% | . | . | . | -30% | . | .
O=c1cc(-c2ccccc2)oc2c1ccc1ccccc12 | -11%[19.4 µM] | . | . | . | . | . | .
CCc1nn2c(=O)cc(COC(=O)C3CCCCC3)nc2s1 | -2% | . | 2% | 27% | 3% | . | .
CCCCOc1ccc(C2c3c(oc4ccccc4c3=O)C(=O)N2c2nc(C)c(C(=O)OCC)s2)cc1OC (configuration not stated) | 5% | . | -3% | 30% | -2% | . | .
O=Cc1cn(-c2ccccc2)nc1-c1cc2cc(O)ccc2oc1=O | ? | . | ? | 56µM* | 22µM* | . | ?
COCc1ccc(O)c2ncccc12 | 9% | . | -5% | 22% | 3% | . | .
CCCC(=O)Nc1nnc(Sc2ccc(N(C)C)cc2)s1 | 1% | 4% | 5% | 5% | 3% | . | .
Oc1ccc(/C=N/Nc2nccnc2Cl)cc1 | -16% | . | -22% | -18% | -10% | 9.2µM* | .
CC(C(=O)Nc1ccc(C(=O)O)c(O)c1)N1C(=O)/C(=C\c2ccco2)SC1=S (configuration not stated) | 0% | . | 3.2µM* | ? | ? | 23µM* | .
CCN(CC)CCC(=O)Nc1cccc2c1C(=O)c1ccccc1C2=O | -21% | -9% | -28% | 20µM* | 16µM* | . | ?

Source: PubChem (National Center for Advancing Translational Sciences (NCATS))
